Bioassay records as filed in PubChem.
Rows were chosen to be rich in hits. Some 4.5% of all compounds tested hit in one or more screens of this group.
DRV1 agonist: GPR32 (DRV1) agonism, beta-arrestin recruitment | AID 1346428 | activation, % at 76.9 µM | O75388 | CHO-K1 GPR32 beta-arrestin PathHunter luminescence, 90 min; zero percent set by DMSO-only wells | hit rate 2.5% among 48,000;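 active means activation of at least 60% and not above a set upper limit, about 1 call in 100 departs from these limits; inconclusive means activation of 40% to 60%, or above that upper limit; inactive means activation under 40%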; further: 0% is about no effect
Target sequence (O75388 whole entry, looked up): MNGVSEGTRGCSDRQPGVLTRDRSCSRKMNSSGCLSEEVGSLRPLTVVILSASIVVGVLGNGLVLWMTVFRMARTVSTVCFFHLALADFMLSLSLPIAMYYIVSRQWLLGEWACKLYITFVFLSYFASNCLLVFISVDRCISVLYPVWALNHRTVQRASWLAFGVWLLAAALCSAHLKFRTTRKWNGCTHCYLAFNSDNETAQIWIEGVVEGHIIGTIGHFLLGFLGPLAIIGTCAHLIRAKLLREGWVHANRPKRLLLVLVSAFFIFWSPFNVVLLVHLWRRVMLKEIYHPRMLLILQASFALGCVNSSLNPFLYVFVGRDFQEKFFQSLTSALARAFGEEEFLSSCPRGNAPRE
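CHO-K1 cells stably expressing ProLink-tagged GPR32 and Enzyme Activator-tagged beta-arrestin were seeded at 2,500 cells/well overnight, exposed to compounds for 90 min at 37 °C, then read by beta-Gal complementation chemiluminescence after 1 h detection reagent.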
NTMT1 inh: inhibitors of human N-terminal methyltransferase NTMT1; Potency, µM (titrated, usually from 114 µM), for inactives: at the highest dose activity change, negative = inhibition, hits mostly inhibitors; hit rate 2.5% among 59,000; Q9BV86; NTMT1 MTase-Glo SAH luminescence, purified enzyme;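 further: potency means the concentration at half of the fitted maximal effect; plate controls were DMSO vehicle for no effect and no enzyme for full effect; nearly all actives have a fitted effect of over 65% in size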
HTT promoter inh: inhibitors of huntingtin promoter activity. HEK293 HTT promoter firefly luciferase reporter, 24 h. Potency, µM (doses to about 57.5 µM), inactives show at the top dose activity change, negative = inhibition, actives largely listed as inhibitors. hit rate 0.93% among 48,000; further: potency means the concentration at half of the fitted maximal effect; nearly all actives have a fitted effect of over 50% in size
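HEK293 cells carrying firefly luciferase reporters were seeded at 2,500 per well in Opti-MEM and cultured for 24 h. They were then treated with compounds at up to 57.5 uM final for 24 h at 37 degrees C before Dual-Glo luminescence readout.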
OvCa metastasis: inhibitors of ovarian cancer cell adhesion and invasion in omental model; SKOV3ip1-GFP adhesion/invasion on 3D omental model, fluorescence; Potency, µM (series often up to 45.8 µM), without a hit: at the top dose activity change, negative = inhibition, usual class: inhibitors; hit rate 0.1% among 46,000; AID 1963576;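 further: potency means the concentration at half of the fitted maximal effect; plate controls were DMSO wells for no effect and tomatine positive control wells for full effect; nearly all actives have a fitted effect of over 65% in size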
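Primary human omental fibroblast/mesothelial 3D culture pre-formed 48 h. SKOV3ip1-GFP cells added with compounds (0.36-46 umol/L), incubated 2 h RT/16 h 37 C, fixed; GFP cells quantified at 488/509 nm.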
HTT-AS act: HTT-AS promoter activation | Potency, µM (titrated, usually from 57.5 µM), for inactives: top-dose activity change, positive = activation, actives largely listed as activators | HEK293 HTT-AS promoter firefly luciferase reporter, 24 h; response scale: percent change from vehicle, -100% = no light | AID 1508624 | hit rate 0.24% among 48,000; further: potency means the concentration at half of the fitted maximal effect; nearly all actives have a fitted effect of over 55% in size
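Firefly luciferase readout (Dual-Glo, 10 min RT) after 24 h, 37 °C compound exposure (final up to 57.5 uM) of HEK293 reporter cells cultured 24 h beforehand; PTC124 at 50 uM final as control inhibitor; activity scaled vehicle 0%, zero RLU -100%.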
* hit, by the source's call; i = inactive; u = inconclusive; x = not tested or not shown; [ ] = another dose, or the depositor's remark. Unless noted, the call rests on the fitted dose curve; in most records, active means well fitted curve in the direction sought with a large enough effect; inconclusive means small, poorly fitted or top-dose-only effect, or another doubt; inactive means no such curve, though single readings can be large; an effect the other way counts as inactive or inconclusive.

SMILES	DRV1 agonist	NTMT1 inh	HTT promoter inh	OvCa metastasis	HTT-AS act
C#CC(C)(CC)NC(=O)Cn1nnc(-c2ccc(OCc3ccccc3C)cc2)n1 (stereo not given)	62*	-27%	-4%	1%	-22%
COc1ccc(-c2nc(CSCC(=O)N3CCN(c4cc(Cl)ccc4C)CC3)c(C)o2)cc1	-14	3%	13µM*	u	-55%
O=C(Nc1nnc(S(=O)(=O)N2CCCCC2)s1)c1ccc(F)cc1	13	21%	-9%	-1%	-13%
COc1cccc(CCc2ccccc2OCC(CN(C)C)OC(=O)CCC(=O)O)c1 (stereo not given)	95*	-16%[57.5 µM]	-2%	x	-18%
O=C(Nc1ccc(Br)cc1)c1ccc(F)c(S(=O)(=O)N2CCc3ccccc32)c1	-9	16%	14µM*	-9%	-45%
CCCCC(=O)Nc1cc(-c2nc3ccccc3o2)ccc1OC	12	3%	6%	u	4%
O=C(Nc1cccnc1)c1cc(-c2cccc(Cl)c2)on1	4	x	x	-10%	x
CCOC(=O)c1cc(=O)c2c(OCC(COc3cccc4oc(C(=O)OCC)cc(=O)c34)OC(=O)[C@@H](N)CCCCN)cccc2o1	4	u	11%	x	-3%
Fc1ccc(-n2ncc3c(NCCCc4ccccc4)ncnc32)cc1	41	1%	27%	25%	8.9µM*
COc1ccc(-c2nc(CSCC(=O)N3CCN(c4cccc(C)c4C)CC3)c(C)o2)cc1OC	5	-10%	13µM*	0%	-61%
O=C(Cn1c(=O)oc2cc(S(=O)(=O)NCc3ccccc3)ccc21)Nc1ccc(F)c(Cl)c1	21	11%	u	-2%	-28%
Cc1ccccc1Nc1c(-c2cccc(N(C)C)c2)nc2ccc(Br)cn12	-23	7%	46%	1%	11µM*
COc1ccc(CNC(=O)Cn2nc(N3CCN(c4ccccc4)CC3)ccc2=O)c(OC)c1	10	u	4%	i	-6%
Cc1cccc(NC(=O)CCn2cnc3ccccc3c2=O)c1	-9	6%	-14%[11.5 µM]	0%	-2%[11.5 µM]
CN1CCN(C(=O)c2ccc3cc(CCNc4ncnc5ccc(C#N)cc45)ccc3c2)CC1	x	-12%[57.5 µM]	x	x	x
Cc1ccc(Cn2c(C(=O)O)c(CNCc3cccs3)c3ccc(C)cc32)cc1	111*	-8%	u	i	-32%
Cn1nnnc1Sc1ncnc2scc(-c3ccc(Cl)cc3)c12	x	0%[57.5 µM]	x	x	x
Cc1ccc2nc(NC(=O)c3cc(=O)c4cc(C)c(C)cc4o3)sc2c1	0	-10%	-13%	13%	0%
CCC(C(=O)NC1CCC(C)CC1)n1nc(C)c2sc3ccccc3c2c1=O (stereo not given)	-17	-3%	45%	i	u
CSc1ncc(C(=O)Nc2ccccc2C(F)(F)F)c(-c2ccccc2)n1	u	89µM*	1%	2%	-6%
N#C/C(=C\c1ccc(-c2ccc(C(=O)O)cc2)o1)c1nc2ccccc2[nH]1	8	45µM*	38%	3%	u
O=C(CC1C(=O)OCCN1Cc1ccccc1)Nc1cccc(C(F)(F)F)c1 (stereo not given)	112*	2%	u	i	-31%
Cc1ccccc1NC(=O)CSc1nc2ccc(NC(=O)COc3ccccc3F)cc2s1	27	-2%	-14%	u	-26%
COc1cccc(C(=O)Nc2nc(-c3nnn(-c4ccccc4C(F)(F)F)c3C)ns2)c1	91*	14%	u	-16%	-26%
Fc1ccccc1Cc1cn2cc(-c3ccc(Cl)cc3)nc2s1	68*	4%	3%	i	u
